Shown is part of a subset that was picked to be rich in hits.
mcGAS MS inh = mouse cGAS inhibition by mass spec; recombinant mouse cGAS, cGAMP by RapidFire MS; inhibition, % at 12.5 µM; hit rate 0.18% among 130,000; AID 1259397;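 active means inhibition of cGAS enzyme activity at or above 60%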;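 further: enzyme stimulated by 45 bp dsDNA with ATP and GTP substrates; cGAMP share of summed cGAMP plus half ATP and half GTP signals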
Target sequence (Q8C6L5 whole entry, looked up): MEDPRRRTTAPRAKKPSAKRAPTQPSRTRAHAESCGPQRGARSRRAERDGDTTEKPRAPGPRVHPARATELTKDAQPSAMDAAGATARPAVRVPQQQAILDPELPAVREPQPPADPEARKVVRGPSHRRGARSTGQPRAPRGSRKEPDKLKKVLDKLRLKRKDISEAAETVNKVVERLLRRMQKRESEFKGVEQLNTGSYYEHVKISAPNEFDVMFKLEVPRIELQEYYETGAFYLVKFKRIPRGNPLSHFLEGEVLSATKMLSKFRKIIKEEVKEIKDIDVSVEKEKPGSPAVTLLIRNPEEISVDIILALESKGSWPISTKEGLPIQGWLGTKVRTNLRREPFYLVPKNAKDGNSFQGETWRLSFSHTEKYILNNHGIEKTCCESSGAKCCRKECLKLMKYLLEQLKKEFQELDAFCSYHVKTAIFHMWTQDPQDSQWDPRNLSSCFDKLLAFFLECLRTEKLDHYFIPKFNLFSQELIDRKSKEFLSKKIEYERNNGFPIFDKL
Numbers without * were called inactive; ! = not active in a repeat.

SMILES	mcGAS MS inh
O=C(Nc1ccc2c(c1)CCC2)c1ccc(=O)n(Cc2ccccc2)n1	-3
O=CNc1ccccc1Oc1c(F)c(F)c(F)c(F)c1F	5
COc1cc(C)c(Cl)cc1S(=O)(=O)NCc1ccc(C)cc1	-15
OC(C#Cc1ccccc1)c1ncc(-c2ccccc2)[nH]1 (stereo not given)	35
COc1cc(C=C2SC(=S)NC2=O)cc(OC)c1	-5
Cc1ccccc1C1=NC(C)(CC(=O)NCc2ccccc2)ON1C (stereo not given)	-10
CN(CCC(N)=O)C(=O)c1cc2c(-c3ccccc3)nn(C)c2s1	-17
CC(=O)OC[C@H]1O[C@@H](Oc2cc(OC(C)=O)c3c(=O)cc(-c4ccc(OC(C)=O)cc4)oc3c2)[C@H](OC(C)=O)[C@@H](OC(C)=O)[C@@H]1OC(C)=O	-4
CC(Cc1ccsc1)NC(=O)N1CCc2ccccc2C1 (stereo not given)	-7
CCOc1cc(N2CCOCC2)c(OCC)cc1NS(=O)(=O)c1c(C)noc1C	-5
CCCCOc1ccc(S(=O)(=O)NC(=O)C2(C)CCN2C(=O)c2ccccc2)cc1 (stereo not given)	-11
CC(C)c1cc(CNC(=O)N2CCC(Cc3cnn(C)c3)C2)on1 (stereo not given)	-24
COc1ccc(CC(=O)NC2CC(=O)N(Cc3cccc(F)c3)C2)cc1OC (stereo not given)	-18
CCn1c(C)cc(O)c(C(c2cccs2)N2CCC(C)CC2)c1=O (stereo not given)	-6
Cc1nn(C)c(C)c1S(=O)(=O)NCC1(O)CCCNCC1 (stereo not given)	-19
N#Cc1cccnc1NCC(c1ccco1)N1CCCCC1 (stereo not given)	-7
COc1ccc(F)c(CN2CCCC3(CCN(C(=O)CCc4n[nH]c(C)c4C)C3)C2)c1 (stereo not given)	-14
CC1Cc2ccccc2N1Cc1cc(=O)n2[nH]cnc2n1 (stereo not given)	-8
COc1ccc(CNc2c[nH]c(=O)cc2C)cc1OCCCC#N	83*
CN(CCOc1ccccc1)C(=O)c1cc2ccccc2oc1=O	-7
COc1cc(CN2CCC3(CCCN(CC4CCC4)C3)C2)cc(Cl)c1O (stereo not given)	1
COc1ccc(-c2ccc(NC(=O)C3CC3)nc2)c2cccnc12	-14
O=c1[nH]c(Nc2nc3ccccc3o2)nc2c(Cl)cc(Cl)cc12	-2
COc1c(Cl)cc(C(=O)NCCn2cccc2)cc1Cl	-3
Cc1cc2nc3c(=O)[nH]c(=O)nc-3n(C)c2cc1C=O	91*
SMILES	mcGAS MS inh
N[n+]1cnn(CC(=O)c2ccc(Br)cc2Br)c1	83*
COc1ccc(-c2ccc(C(=O)N3CCCC3)o2)c2cccnc12	86*
O=c1oc2c(O)c(O)cc3c(=O)oc4c(O)c(O)cc1c4c23	93*
Cc1noc(C)c1CCC(=O)N1C[C@@H]2C3CCC(CC3)[C@@H]2C1	2
COCCN(Cc1nc2c(F)cccc2[nH]1)CC(F)(F)F	-2
FC(F)(F)c1cc(-c2ccco2)nc2c1cnn2Cc1cccnc1	-6
Cc1noc(C)c1C(=O)Nc1cccc(OCC2CCCO2)c1 (stereo not given)	-5
CC(=O)Oc1ccc2c(C)c(Cc3ccccc3)c(=O)[nH]c2c1	-3
CCS(=O)(=O)NCCN1CCOC(c2nc(C(C)C)n[nH]2)C1 (stereo not given)	-11
O=C(CCCN1C(=O)C2C3C=CC(C3)C2C1=O)Nc1nccs1 (stereo not given)	10
CCc1cccc(C)c1NC(=O)c1ccc(OCC#N)cc1	-6
N#Cc1cccc(NC(=O)N2CCN(c3ccc(C#N)cc3F)CC2)c1	-1
CC(=O)Oc1ccc(CN2C(=O)C(C)(C)ON=C2c2ccc(C)cc2)cc1	87*
CSC1(CNC(=O)N2CCCC2c2cccs2)CCOCC1 (stereo not given)	14
COc1ccc(/C=C2N=C(/C=C/c3cccc(Cl)c3Cl)OC\2=O)cc1	0
CCc1c(C)[nH]n(-c2nc3ccccc3[nH]2)c1=O	-2
CC(C)(C)c1ccc(C(=O)Nc2n[nH]c(C(F)(F)F)n2)cc1	-1
CCCCC(C)n1[nH]c(=O)cc1N (stereo not given)	63*
COc1ccc(CNc2ncn[nH]2)cc1OC	-2
Cc1nn(C)c(C)c1NC(=O)CN(C1CCCC1)C1CC1	-5
CCN(CC)CCNc1ccc(CO)c2sc3ccccc3c(=O)c12	66*!
Cc1nc2sc(C)c(C)n2c(=O)c1NC(=O)c1ccccc1Cl	-4
O=C(c1cccc(NCc2cccc(F)c2)c1)N1CCC(O)CC1	3
COc1cc(/C=N\Nc2ncnc3nc[nH]c23)cc(Br)c1O	3
N#Cc1ccc(NCC(=O)Nc2ccc(Br)cc2)nc1	-5
SMILES	mcGAS MS inh
CC1CCCC(NC(=O)NCc2ccccc2-n2ccnc2)C1C (stereo not given)	-10
NC(=O)CC(N)=S	92*
CCOC(=O)C1=C(C)N(C)C(=O)NC1c1ccc(-c2cccs2)cc1F (stereo not given)	2
Cc1cc(Cl)ccc1N=Cc1nc(-c2ccccc2F)oc1O	-3
COc1ncccc1-c1ccc(-c2ncc(C)cn2)cc1	-15
Cc1nn(C)c(C)c1C(C)NC(=O)c1cccc(Cn2cccn2)c1 (stereo not given)	-15
CCc1ccc(CNc2nnnn2C)cc1	-18
CC(C)(C)OC(=O)N1CCN(C(=O)C2CCN(c3nc4ccccc4[nH]c3=O)CC2)CC1	-5
Cc1cc(-c2cc(=O)[nH]c(-c3ccc(CN4CCN(C)CC4)cc3)n2)c(C)o1	71*
COC(=O)c1sc(NC(C)c2ccc(S(C)(=O)=O)cc2)nc1Cl (stereo not given)	0
CNC(=O)c1ccc(-c2ccc(OC)c3ncccc23)s1	-8
CSc1c(C#N)c(SCC(=O)c2cc3ccccc3oc2=O)[nH]c(=O)c1C#N	94*
Cc1ccc(-c2csc3ncn(CCC(=O)NCc4ccc(C)c(F)c4)c(=O)c23)cc1	-2
O=C(CC1OC(=O)c2ccccc21)NCc1nnc2ccccn12 (stereo not given)	-2
Nc1nncn1C(=O)c1ccc(Br)o1	82*
CCOC(=O)C1C(=O)CSC1=Nc1ccc([N+](=O)[O-])cc1 (stereo not given)	-3
N#CC(=Cc1ccc2c(c1)OCO2)c1nc2cc(C(F)(F)F)ccc2s1	-5
Cn1ccsc1=NC(=O)c1ccc(NC(=O)OC(C)(C)C)cc1	-14
COc1c(Cl)ccc(Cl)c1C(=O)O	98*
c1ccc(CCc2nn3c(C4COc5ccccc5O4)nnc3s2)cc1 (stereo not given)	54
O=C(Cc1csc(-c2cc(Br)cs2)n1)N1CC2CCCCC2C1 (stereo not given)	-28
O=C(NC(=S)NCCCNC(=S)NC(=O)c1ccco1)c1ccco1	-8
COc1cccc2c1C(=O)c1c(O)c3c(c(O)c1C2=O)C[C@@](O)(C(=O)CO)C[C@@H]3O[C@H]1C[C@H](N)[C@H](O)[C@H](C)O1	96*
Cn1c(Sc2cc(Cl)nc(N)n2)nnc1C1CC1	1
CC(C)c1nc(NC(=O)CS(=O)(=O)C2CCCC2)n(C)n1	-3
Cc1ccc(-c2ccnc(-c3cccc(CN)c3)n2)c(C)n1	26
CC(C)c1nc(NC(=O)c2[nH]ncc2Br)n(C)n1	94*
Cc1cc(N2C(=O)c3oc4ccccc4c(=O)c3C2c2cccc(F)c2)no1 (stereo not given)	84*
COc1ccc(OCc2ccccn2)c(C=O)c1	0

From PubChem BioAssay
